Results filed as inconclusive are left out. The source made the active and inactive calls. Calls follow the shape of the dose curve; as a rule, active = well fitted curve in the direction sought with a large enough effect; inconclusive = small, poorly fitted or top-dose-only effect, or another doubt; inactive = no such curve, though single readings can be large or run the other way.
Target: Polyunsaturated fatty acid lipoxygenase ALOX15 (Homo sapiens) (UniProt P16050)
Experiment: Counterscreen qHTS for inhibitors of human arachidonate 12S-lipoxygenase (ALOX12): ALOX15 Assay
Conditions: purified ALOX15 enzyme activity; series mostly up to 233 µM
Text: Assay Provider: Theodore R. Holman Ph.D.
University of California, Santa Cruz, California
Human lipoxygenase 12hLO is a member of the closely related lipoxygenase family of enzymes which catalyze the site-specific oxidation of arachidonic acid to various hormone precursor molecules and as such is a candidate for drug development in a variety of disease areas, such as cancer and inflammation. Inhibition of 12hLO activity was screened by utilizing arachidonic acid as a substrate. The extent of hydroperoxide product formation was measured by a secondary chromogenic reaction in which xylenol orange (XO, Sigma-Aldrich, cat. number 39,818-7) reacts with the ferric ions produced from the reaction between the hydroperoxide and ferrous ions. The Fe (III)-XO complex is characterized with red-shifted absorbance at 560 nm. A purified preparation of human 12hLO was supplied by Dr. Holman laboratory, University of California, Santa Cruz.
An assay against arachidonate 15-lipoxygenase (ALOX15) was developed to assess selective inhibition against ALOX12. Desired compounds would show potent inhibition against ALOX12 and minimal to no inhibition against ALOX15.
SEQUENCE No. (e.g., 1, 2, 3, etc.); PARAMETER (e.g., Cells, Incubation, Reagent, etc.); VALUE; DESCRIPTION
1; Enzyme; 3 uL; 40 nM ALOX15 (15hLO-1) enzyme solution dispensed in 1536-well Greiner black, clear bottom plates.
2; Compound; 23 nL; compounds and controls were added.
3; Incubate; 15 min; room temperature.
4; Substrate; 1 uL; 50 uM arachidonic acid (final concentration).
5; Incubate; 30 min; room temperature.
6; Reagent; 4 uL; Fe-XO solution was added to each well.
8; Incubation; 30 min; room temperature
9; Detector; absorbance; Read 1 at 405 nm absorbance using ViewLux (PerkinElmer) CCD imager.
10; Detector; absorbance; Read 2 at 573 nm absorbance using ViewLux (PerkinElmer) CCD imager.
NOTES (numbers refer to sequence above)
1; 40 nM ALOX15 (final concentration) in buffer solution (25 mM Hepes, 0.01% Triton X-100, pH 7.5) was dispensed in columns 1, 2, 5 - 48. Column 1 is neutral (100% activity). Buffer only was dispensed in columns 3 and 4 as no enzyme negative controls. The plates were covered with metal lids with gas-exchange holes.
2; Compounds were pin transferred via a Kalypsys Pin Tool (Wako USA) in column 5 - 48. Control compound was transferred in column 2, titration of nordihydroguaiaretic acid (NDGA, Sigma-Aldrich, N5023) with top concentration of 10 mM in DMSO then 1:2 dilution in duplicate. Dilution factor of 23 nL into 4 uL final assay volume.
3; Covered assay plates were incubated for 15 min at room temperature.
4; Substrate was added to start the reaction; 50 uM arachidonic acid (Sigma-Aldrich, St. Louis, MO) was dispensed throughout the plate.
6; Chromogenic detection reagent solution (divalent iron/xylenol orange, Fe-XO) was added to each well: 200 uM xylenol orange, 300 uM ferrous ammonium sulfate prepared freshly in 50 mM sulfuric acid.
9, 10; Two absorbance readouts were obtained at 405 nm and at 573 nm using a ViewLux high-throughput CCD plate imager (PerkinElmer). The 573 to 405 (Read 2 / Read 1) absorbance ratio was used to compute reaction progress.

Chain of Polyunsaturated fatty acid lipoxygenase ALOX15 (Homo sapiens) (P16050 whole entry, looked up): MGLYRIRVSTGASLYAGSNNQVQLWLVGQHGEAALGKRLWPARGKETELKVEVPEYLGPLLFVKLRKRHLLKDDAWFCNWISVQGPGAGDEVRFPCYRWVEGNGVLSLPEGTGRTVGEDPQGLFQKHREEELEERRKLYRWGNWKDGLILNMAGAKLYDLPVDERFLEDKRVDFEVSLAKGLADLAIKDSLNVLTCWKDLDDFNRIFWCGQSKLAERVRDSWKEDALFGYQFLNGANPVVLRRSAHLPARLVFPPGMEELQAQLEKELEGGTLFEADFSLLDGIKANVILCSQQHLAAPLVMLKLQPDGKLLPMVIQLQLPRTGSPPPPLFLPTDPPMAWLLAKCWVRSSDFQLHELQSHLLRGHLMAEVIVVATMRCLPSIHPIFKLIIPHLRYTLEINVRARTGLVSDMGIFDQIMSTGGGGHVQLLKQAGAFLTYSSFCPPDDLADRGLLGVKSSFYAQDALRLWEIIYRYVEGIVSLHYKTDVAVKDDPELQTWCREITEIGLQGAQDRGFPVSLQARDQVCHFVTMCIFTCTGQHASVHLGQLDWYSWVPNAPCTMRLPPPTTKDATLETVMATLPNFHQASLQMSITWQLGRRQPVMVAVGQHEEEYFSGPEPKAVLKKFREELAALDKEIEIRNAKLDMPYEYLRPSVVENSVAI

Compound | outcome
FC(F)(F)CN1C2CCC1CN(c1cncc(Br)c1)C2 | inactive
CNC1CCc2ccccc21 (stereo not given) | inactive
COc1ccc(C(CN)N2CCCC2)cc1 (stereo not given) | inactive
c1ccc(CC2CN3CCCC3CN2)cc1 (stereo not given) | inactive
O=C(O)C1=NOC2CN(Cc3cccc(Br)n3)CC12 (stereo not given) | inactive
CCCCC1CN2CCCC2CN1 (stereo not given) | inactive
c1cnc2nc(C3CCNCC3)[nH]c2c1 | inactive
CNC(C)c1ccc(Cl)cc1 (stereo not given) | inactive
CC(C)C1CN2CCCC2CN1 (stereo not given) | inactive
O=[S+]1([O-])NC2(CCN(CC3CCOCC3)C2)COc2ccncc21 (stereo not given) | inactive
CCN1CCCCC12Cc1ccccc1CN(C(=O)Cc1ccc(OC)cc1)C2 (stereo not given) | inactive
COc1ccc(CC(=O)N2Cc3ccccc3CC3(CCCCN3C)C2)cc1 (stereo not given) | inactive
O=C(Cc1ccc(Cl)cc1)N1Cc2ccccc2CC2(CCCN2CC2CCNC2)C1 (stereo not given) | inactive
O=C(O)C1=NOC2CN(Cc3ccccc3)CC12 (stereo not given) | inactive
CCN1CCCCC12Cc1ccccc1CN(C(=O)Cc1ccccc1)C2 (stereo not given) | inactive
CC1CN2CCCCC2CN1 (stereo not given) | inactive
O=C1Nc2ccccc2C12CCN(CC1CCCCC1)CC2 | inactive
O=C1Nc2ccccc2CN(Cc2ccncc2)C12CCNCC2 | inactive
CN(C)c1ccc(CN2CCC3(CC2)C(=O)Nc2ccccc23)cc1 | inactive
O=C1NC2(Cc3ccccc31)CN(CC1CC1)C2 | inactive

Source: PubChem BioAssay AID1671192 (National Center for Advancing Translational Sciences (NCATS), 2021)
